Screens deposited in PubChem by several laboratories.
In the library only some 4.6% were active in any assay of this set; here they are far more common.
ADAM10 inh: inhibits human ADAM10. recombinant ADAM10, EDANS/DABCYL FRET peptide cleavage, 3 h. inhibition, % at 7 µM. O14672. 0.62% of 370,000 active;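 active = inhibition above a per-campaign cutoff equal to the mean of compounds falling between control-based bounds plus 3 SD, cut at about 20% in these data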;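 also: 0% = DMSO wells while the 100% control is not disclosed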
FAS TE block: FAS thioesterase (human) inhibition; recombinant FAS-TE, OMFH fluorogenic substrate, fluorescence endpoint; inhibition, % at 15 µM; 0.67% of 360,000 active; AID 602261;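 active = compounds whose normalised, plate-corrected inhibition of enzyme fluorescence in the single-dose primary screen is 50% or more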;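 also: 0% = DMSO with enzyme and 100% = substrate without enzyme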
GRIN3A LBD mod: NR3A (human) ligand-binding domain modulation; Tm shift relative to glycine control, % at 25 µM; NR3A LBD differential scanning fluorimetry, Tm shift; 0% = protein alone, 100% = glycine-bound protein; 2.5% of 340,000 active;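 active = melting temperature shift of at least 10% of the positive control shift, at one fixed dose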
ADAM17 inh: ADAM17 inhibition, QFRET primary screen. 0.83% of 370,000 active. inhibition, % at 6.95 µM. recombinant ADAM17, EDANS/DABCYL FRET peptide cleavage. AID 720648. P78536;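 active = inhibition above the mean of compounds lying between control limits plus 3 SD, set per campaign, cut at about 8.5% in these data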;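 also: 0% = DMSO-only wells as the low control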
Target sequence (P78536 215-824 limits assumed): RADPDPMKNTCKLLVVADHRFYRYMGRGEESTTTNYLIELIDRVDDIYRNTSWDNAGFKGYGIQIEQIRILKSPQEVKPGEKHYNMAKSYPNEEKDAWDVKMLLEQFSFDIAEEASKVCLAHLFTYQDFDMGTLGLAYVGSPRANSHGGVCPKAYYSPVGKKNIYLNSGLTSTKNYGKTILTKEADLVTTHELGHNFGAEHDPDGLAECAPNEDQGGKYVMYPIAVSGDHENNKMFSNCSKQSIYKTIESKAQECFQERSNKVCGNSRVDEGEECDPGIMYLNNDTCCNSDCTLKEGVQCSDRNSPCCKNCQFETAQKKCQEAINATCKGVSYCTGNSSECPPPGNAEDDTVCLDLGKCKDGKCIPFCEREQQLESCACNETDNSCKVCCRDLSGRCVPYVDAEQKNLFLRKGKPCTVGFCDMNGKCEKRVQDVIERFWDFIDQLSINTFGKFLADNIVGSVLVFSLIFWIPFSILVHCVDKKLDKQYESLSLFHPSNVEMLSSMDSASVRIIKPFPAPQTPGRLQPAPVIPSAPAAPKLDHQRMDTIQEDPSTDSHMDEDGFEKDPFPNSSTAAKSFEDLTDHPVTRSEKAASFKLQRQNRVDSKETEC
proKLK7 act: proKLK7 (human) activation, primary screen; activation, % at 7 µM; P49862; purified proKLK7, EDANS-DABCYL substrate fluorescence; 100% is mature enzyme control, 0% vehicle; 0.9% of 370,000 active;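 active = activation above the mean of all tested compounds plus 3 SD, computed per campaign excluding outliers beyond control limits, cut at about 13% in these data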
Starred values were filed as active, the others as inactive; i = inactive; · = no result shown.

SMILES	ADAM10 inh	FAS TE block	GRIN3A LBD mod	ADAM17 inh	proKLK7 act
Cc1ccc(-c2cc(C(=O)N/N=C/C=C/c3ccccc3)n[nH]2)s1	-1	-2	19*	-1	-2
Cn1c(=O)c2cc(NC(=S)NC3CCCCC3)ccc2n1Cc1ccc(F)cc1	i	4	·	-147	9
CCC/C(O)=C1\C(=O)CC(C)(C)CC1=Nc1ccc(OC)cc1	10	6	1	-1	0
CCOC(=O)Cn1cc(CN2C(C(=O)OC)CN(CCO)CCS2(=O)=O)nn1 (centres undefined)	1	·	·	-3	0
CCOC(=O)C1CCN(CC(O)COCc2ccccc2)CC1 (centres undefined)	-1	-2	14*	-1	0
O=c1cc(N2CCN(c3ccnc4cc(Cl)ccc34)CC2)[nH]c(=O)n1C1CCCCC1	-1	·	·	-1	·
Cn1cnc([N+](=O)[O-])c1Sc1nnc(-c2ccccc2)c(-c2ccccc2)n1	-6	·	·	-3	0
C#CCNC(=O)C[C@H]1C[C@@]2(C(=O)OC)C(=C[C@H](C(C)(C)C)O[C@@H]2C)N(Cc2cccc3ccccc23)C1=O	7	·	·	3	1
Cc1nc(-c2ccccc2)sc1C(N)=O	4	-3	19*	-2	0
C[C@H](O)[C@@H]1C(=O)N2CCc3c([nH]c4c(-c5ccccc5)cccc34)[C@@H]2C[C@@H]1N(C)C(=S)Nc1ccc(C#N)cc1	-165	·	·	-46	-4
O=C(NCC1CCCCC1)c1ccc([N+](=O)[O-])cc1	-2	16	-3	-1	0
CCOc1ccc(N=c2oc3cc(O)ccc3cc2C(=O)NCC2CCCO2)cc1 (centres undefined)	i	-4	5	-280	6
CCCCn1c(SCC(N)=O)nc2ccc(N3CCOCC3)cc2c1=O	-295	2	2	-81	16*
COC(=O)[C@]12C[C@H](CC(=O)NCc3ccccc3)C(=O)N(Cc3ccco3)C1=C[C@H](C1CCCC1)O[C@@H]2C	10	·	·	3	0
CCOC(=O)c1nc(Nc2ccccc2)c2ccccc2n1	3	-4	-1	0	0
COC(=O)C[C@H]1CC[C@@H]2[C@H](COc3ccc(NC(=O)c4cccc(Cl)c4)cc3C(=O)N2C)O1	0	·	·	-3	0
COC(=O)[C@]12C[C@H](CC(=O)NCC34CC5CC(CC(C5)C3)C4)C(=O)N(Cc3ccc(Cl)cc3Cl)C1=C[C@H](C1CCCC1)O[C@@H]2C	3	·	·	2	0
N#CCC(=O)Nc1ccc(C(=O)Nc2ccc3c(c2)OCO3)cc1	-1	-1	29*	0	0
Cc1nc(-c2ccccc2)nc2sc(C(=O)c3ccc(F)cc3)c(N)c12	1	19	15*	-4	0
CNC(=O)C[C@@H]1CC[C@@H]2[C@H](COc3ccc(NC(=O)c4cccc(F)c4)cc3C(=O)N2C)O1	-1	·	·	-4	0
COc1ccccc1C(=O)NC1CCCCN(Cc2cccc(F)c2)C1=O (centres undefined)	3	·	·	-1	-1
CC(=O)Nc1ccc(C(=O)N/N=C/c2ccc(F)cc2)cc1	-2	-2	-28	5	-1
O=C(NC1CCCCN(Cc2cccc(Cl)c2)C1=O)c1cccc(C(F)(F)F)c1 (centres undefined)	7	·	·	3	0
Cc1nc(Nc2ccc(Cl)c(Cl)c2)sc1C(=O)Nc1ccccc1	-1	33	32*	4	-4
CN(C)S(=O)(=O)c1cccc(-c2nn(-c3ccccc3)cc2/C=C2\SC(=S)NC2=O)c1	12	40	11*	5	1
SMILES	ADAM10 inh	FAS TE block	GRIN3A LBD mod	ADAM17 inh	proKLK7 act
O=C(Cc1ccccc1)NC1CCCCN(Cc2ccc(Cl)cc2)C1=O (centres undefined)	6	·	·	6	-1
CSc1ccccc1NC(=O)CO/N=C(\C)c1cc2ccccc2o1	2	27	11*	0	0
O=S(=O)(N/N=C/c1c(F)cccc1Cl)c1ccccc1	2	-8	10*	1	0
Cc1cc(C)cc(C(=O)OCCN2CCN(C3CN(Cc4cn(Cc5ccccc5F)nn4)S(=O)(=O)C3)CC2)c1 (centres undefined)	-7	·	·	-7	0
COc1ccccc1NC(=S)OCCN1CCCC12CCC(c1ccccc1)CC2 (centres undefined)	-4	·	·	-8	·
CCNC(=O)N1CCN(c2ccc(N3CCN(Cc4ccccc4)[C@@H](C)C3)c(C)c2)[C@H](C)C1	-8	·	·	-4	0
O=C(CSc1nnc(-c2ccco2)n1-c1ccc(Cl)cc1)Nc1ccc(S(=O)(=O)Nc2nccs2)cc1	17	·	·	7	0
O=C(c1ccccc1)n1ccc(-c2cnc(-c3ccccc3)s2)n1	i	36	-10	-328	-5
O=C(N/N=C/c1ccc(Br)s1)c1c[nH]c2ccccc12	-4	11	25*	1	-1
Cc1ccc(N=CC=C2OC(C)(C)C(C)(C)O2)c(C)c1	-81	-3	15*	-31	-5
CCCCOC(=O)C1CN(c2ccccc2)N=C1C(C)=O (centres undefined)	-15	8	0	-7	3
COc1cc(/C=N/Nc2ncnc3sc4c(c23)CCC4)ccc1O	-12	2	29*	-3	-2
O=C(CCS(=O)(=O)c1ccccc1)Nc1ccc(F)cc1F	-4	·	·	1	0
Cc1cccc(OCCNC(=S)NC(=O)c2cncc(Br)c2)c1	2	15	10*	-2	0
COC(=O)C1=C(C)N(Cc2cccc(C(F)(F)F)c2)C(=NCc2ccc3c(c2)OCO3)NC1c1ccccc1C(F)(F)F (centres undefined)	0	·	·	2	0
O=C(Nc1ccc(O)cc1)/C(=C\C=C\c1ccccc1)NC(=O)c1ccccc1	2	15	27*	3	0
c1ccc2c3c([nH]c2c1)-c1[nH]ncc1CC3	-12	-7	30*	-3	1
Cc1cc(Cl)ccc1OCCCC(=O)N/N=C/c1cccc([N+](=O)[O-])c1	1	5	19*	2	0
N#Cc1cc2c(=O)n3ccccc3nc2n(-c2ccc(Cl)cc2)c1=O	i	35	0	-190	3
C=CCN1C(=O)[C@@H]2Cc3c([nH]c4ccccc34)C(c3ccc(O)cc3)N2C1=S (some centres undefined)	·	12	21*	·	·
O=C(NC(=S)Nc1ccc(NC(=O)c2cccs2)cc1)c1ccco1	6	1	24*	3	0
O=C(Cc1ccccc1)NC(NC(=S)Nc1cc(Cl)ccc1Cl)C(Cl)(Cl)Cl (centres undefined)	2	-5	16*	0	-1
NC(=NCc1ccccc1)NC(=O)OCc1ccccc1	-3	·	·	-2	0
COc1ccc(Nc2nc(NCc3ccco3)nc(N/N=C/c3ccc(O)cc3)n2)cc1	3	9	19*	4	0
